Reference: the supplement of paper PMC6555819

Key:
Experiment in all cases: PBM binding z-score (relative to random genomic background probes); higher = stronger binding; sequences stand for … in GC…GCGATTGACAGCGTAGAATGAAGG
[1] = system: FXR:RXRa (NR concentration 270 nM, RXRa partner concentration 90 nM)
Method in brief: (§1)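 Regression normalization was applied to scanned fluorescence from custom Agilent 4×180K protein-binding microarrays. Before scanning, arrays were incubated 1 h with ligand-free nuclear receptor dimers, and binding was detected with antibodies against each partner (one per run). Binding z-scores use the random background probes as reference.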

[2] = system: LXRa:RXRa (NR concentration 270 nM, RXRa partner concentration 90 nM)
Method in brief: as §1

[3] = system: LXRa homodimer (NR concentration 270 nM)
Method in brief: as §1

[4] = system: LXRb:RXRa (NR concentration 270 nM, RXRa partner concentration 90 nM)
Method in brief: as §1

[5] = system: LXRb homodimer (NR concentration 270 nM)
Method in brief: as §1

[6] = system: PPARa:RXRa (NR concentration 270 nM, RXRa partner concentration 90 nM)
Method in brief: as §1

[7] = system: PPARg:RXRa (NR concentration 180 nM, RXRa partner concentration 90 nM)
Method in brief: as §1

[8] = system: PPARg:RXRa 270nM:90nM, anti-RXR (NR concentration 270 nM, RXRa partner concentration 90 nM)
Method in brief: as §1

[9] = system: PPARg:RXRa 30nM:10nM, anti-RXR (NR concentration 30 nM, RXRa partner concentration 10 nM)
Method in brief: as §1

[10] = system: PPARg:RXRa 90nM:30nM, anti-RXR (NR concentration 90 nM, RXRa partner concentration 30 nM)
Method in brief: as §1

[11] = system: PPARg:RXRa DBDmut IVT, anti-RXR (DBD mutation: RXRa K156A/R161A, NR concentration 270 nM, RXRa partner concentration 90 nM)
Method in brief: as §1

[12] = system: PPARg:RXRa IVT, anti-PPARg (NR concentration 270 nM, RXRa partner concentration 90 nM)
Method in brief: as §1

[13] = system: PPARg DBDmut:RXRa IVT, anti-PPARg (DBD mutation: PPARg1 K132A/R137A, NR concentration 270 nM, RXRa partner concentration 90 nM)
Method in brief: as §1

[14] = system: PPARg DBDmut IVT, anti-PPARg (DBD mutation: PPARg1 K132A/R137A, NR concentration 270 nM)
Method in brief: as §1

[15] = system: PPARg homodimer (NR concentration 180 nM)
Method in brief: as §1

[16] = system: PXR:RXRa (NR concentration 270 nM, RXRa partner concentration 90 nM)
Method in brief: as §1

[17] = system: PXR homodimer (NR concentration 270 nM)
Method in brief: as §1

[18] = system: RARa:RXR (NR concentration 270 nM, RXRa partner concentration 90 nM)
Method in brief: as §1

[19] = system: RARa homodimer (NR concentration 270 nM)
Method in brief: as §1

[20] = system: RARb:RXRa (NR concentration 270 nM, RXRa partner concentration 90 nM)
Method in brief: as §1

Sequence | PBM binding z-score [1] | PBM binding z-score [2] | PBM binding z-score [3] | PBM binding z-score [4] | PBM binding z-score [5] | PBM binding z-score [6] | PBM binding z-score [7] | PBM binding z-score [8] | PBM binding z-score [9] | PBM binding z-score [10] | PBM binding z-score [11] | PBM binding z-score [12] | PBM binding z-score [13] | PBM binding z-score [14] | PBM binding z-score [15] | PBM binding z-score [16] | PBM binding z-score [17] | PBM binding z-score [18] | PBM binding z-score [19] | PBM binding z-score [20]
ACTATTAGTTGACTTAAGGCAACCGATACGACGC | 0.413 | 0.299 | 0.175 | 0.537 | 1.03 | 0.139 | 0.967 | 0.607 | 0.511 | 0.394 | 0.219 | 0.392 | 0.915 | 1.11 | 0.0202 | 0.21 | -0.0343 | 1.43 | 0.466 | 0.296
ACTAGCAGGCAAAGGGTCACTCAAGATTAGTCCG | 2.62 | 2.93 | 0.422 | 2.94 | -0.218 | 4.2 | 5.28 | 5.86 | 4.68 | 6.43 | 0.313 | 2.76 | -0.0407 | -1.05 | 2.82 | 3.4 | 0.241 | 4.35 | 1.42 | 3.42
TCATATAGGTACAAGGTGAAAGTCGGTGTGGTAA | 0.883 | 1.08 | 0.335 | 1.18 | 0.0749 | 3.3 | 4.66 | 5.75 | 5.85 | 6.21 | 3.23 | 2.75 | 0.878 | 0.815 | 1.21 | 0.845 | 0.358 | 1.25 | 1.19 | 1.12
CTCGAAAGGTCGGTTGAGGTGAGTCTACGGATAA | 2.75 | 1.97 | -0.215 | 1.29 | -0.179 | 2.62 | 0.161 | 1.13 | 0.171 | 0.803 | 0.22 | 0.948 | -0.0486 | -0.386 | 1.13 | 3.39 | -0.0836 | 2.2 | -0.523 | 2.97
ATATGTAGGTTAAGGGTCCTTCAGGTTGGTTCGC | 0.735 | 1.21 | 0.278 | 1.18 | 0.267 | 4.59 | 8.87 | 8.11 | 8.31 | 9.26 | 7.65 | 7.29 | 1.78 | 0.916 | 2.1 | 1.1 | 0.435 | 1.23 | 0.703 | 1.24
CCTGCTAGGTCATGGTCGGCTAATCTACAGTATG | 3.56 | 2.8 | -0.0293 | 1.91 | -0.492 | 3.56 | 2.32 | 2.78 | 0.716 | 1.99 | 4.22 | 3.41 | 0.753 | -0.172 | 1.51 | 1.41 | -0.226 | 2.46 | -0.276 | 3.93
